{"source": "PubChem BioAssay (NCI)", "note": "Compounds without any hit were thinned out: in the full panel of roughly 83,000, 20% have a hit.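 How to read the values: 0–100, growth inhibition (40 = 60% inhibited); 0, no net growth; -100 to 0, cell death (-40 = 40% of starting cells died; -100 = all dead).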 Activity calls are given as the source filed them. Rule for the calls: active = growth percent below 10; inactive = the rest."}
{"tested_on": "DU-145 prostate", "experiment": "NCI-60 one-dose screen, 48 h (100 = growth as untreated, 0 = no growth, -100 = all killed)", "conditions": "10 µM unless noted"}
{"compound": "O=C(CO[N+](=O)[O-])Nc1ccc(C(=O)/C=C/c2ccc(Cl)cc2)cc1", "growth": "79.9% (inactive)"}
{"compound": "COc1ccc(-c2cc(-c3cccnc3)nc3sc4c(=O)n(-c5ccc(C)cc5)nnc4c23)cc1OC", "growth": "107% (inactive)"}
{"compound": "CN(C)CC(=O)Nc1ccc(Cn2nnc3c2C(=O)c2nnn(Cc4ccc(NC(=O)CN(C)C)cc4)c2C3=O)cc1", "growth": "-96.2% (active)"}
{"compound": "COc1ccc2nc3cc(Cl)ccc3c(N3CCN(c4ccnc(N5CCOCC5)n4)CC3)c2c1", "growth": "24.2% (inactive)"}
{"compound": "Oc1ccc(Nc2nccc(-c3ccc4ccccc4c3)n2)cc1", "growth": "55.5% (inactive)"}
{"compound": "CC[C@H](Nc1nc(N)nc(C)c1C#N)c1nc2cccc(NCc3ccc(C(=O)NO)cc3)c2c(=O)n1-c1ccccc1", "growth": "17.2% (inactive)"}
{"compound": "CC[C@H](Nc1cc(C)nc(N)n1)c1nc2cccc(NCc3ccc(C(=O)NO)cc3)c2c(=O)n1-c1ccccc1", "growth": "36.4% (inactive)"}
{"compound": "CN(C)CCOc1ccc(-c2nc3ccc(-c4nc5ccc(N6CCN(C)CC6)cc5[nH]4)cc3[nH]2)cc1", "growth": "82.4% (inactive)"}
{"compound": "O=C1C(Cl)=C(Cl)C(=O)c2c1nc1n2CCCC1", "growth": "96.9% (inactive)"}
{"compound": "COc1ccc(-c2cn3c(-c4ccc(OC)cc4)cnc3c(Oc3ccc4c(C)cc(=O)oc4c3)n2)cc1", "growth": "29.5% (inactive)"}
{"compound": "COc1cc2cc(COc3nccc(-c4ccc(Cl)cc4)n3)c(=O)[nH]c2cc1OC", "growth": "81.4% (inactive)"}
{"compound": "CC(C)CC(CC1=CCC2CC1C2(C)C)C1=C(O)C(C)(C)C(=O)C(C)(C)C1=O", "note": "(stereo not drawn)", "growth": "33.6% (inactive)"}
{"compound": "CN(C)C(=O)c1cc2cnc(Nc3ccc(-c4csc5c(=O)cc(N6CCNCC6)oc45)cc3)nc2n1C1CCCC1", "growth": "29.9% (inactive)"}
{"compound": "Nc1nc(-c2ccc(F)cc2)cc(-c2cnn(-c3ccccc3)n2)n1", "growth": "104% (inactive)"}
{"compound": "O=C(CCN1CCOCC1)Nc1ccc(Cn2nnc3c2C(=O)c2nnn(Cc4ccc(NC(=O)CCN5CCOCC5)cc4)c2C3=O)cc1", "growth": "60.6% (inactive)"}
{"compound": "CC1(C)CC(=O)C(c2c(-c3ccccc3)[nH]c3[nH]c(=S)[nH]c(=O)c23)=C(O)C1", "growth": "124% (inactive)"}
{"compound": "O=C(CNC1C2CC3CC(C2)CC1C3)Sc1nnc2sc3ccccc3n12", "note": "(stereo not drawn)", "growth": "110% (inactive)"}
{"compound": "COc1c2ccccc2c(OC)c2[nH]c(=O)ccc12", "growth": "-95.1% (active)"}
{"compound": "CC(=O)/C(=C/c1cccc(Cl)c1)C(=O)c1ccccc1", "growth": "92.2% (inactive)"}
{"compound": "CN1C2CCC1/C(=C\\c1ccc(Cl)cc1)C1=C2[C@@H](c2ccc(Cl)cc2)C(C#N)=C(N)O1", "note": "(stereo partly drawn)", "growth": "94.5% (inactive)"}
{"compound": "O=C(/C=C/c1cccc(Br)c1)c1ccccc1", "growth": "92.1% (inactive)"}
{"compound": "CN1CCN(Cc2ccc(NC(=O)c3[nH]ncc3Nc3ncnc4sccc34)cc2)CC1", "growth": "7.12% (active)"}
{"compound": "CSc1nc(NCCCNc2ccnc3cc(Cl)ccc23)cc(-c2ccccc2)n1", "growth": "81.3% (inactive)"}
{"compound": "C[C@@H]1CC[C@@H]2[C@@H]1[C@H](OC(=O)/C=C/c1ccccc1)[C@]1(c3ccccc3)C[C@@H](OC(=O)CO)[C@@]2(C)O1", "growth": "102% (inactive)"}
{"tested_on": "MALME-3M melanoma", "experiment": "NCI-60 one-dose screen, 48 h (100 = growth as untreated, 0 = no growth, -100 = all killed)", "conditions": "10 µM unless noted"}
{"compound": "CC1=N/C(=C\\c2cccc(Br)c2)C(=O)O1", "growth": "98.8% (inactive)"}
{"compound": "O=C1C=CC(=O)c2c1nc1n2CCCC1", "growth": "-71.2% (active)"}
{"compound": "Cc1ccc2c(NCCCN(C)C)c3c(C)nn(C)c3nc2c1", "growth": "52.7% (inactive)"}
{"compound": "COC(=O)[C@H](C(C)C)n1c(=O)c2cc(OC)c(OC)cc2c2cnc3[nH]ccc3c21", "growth": "85.1% (inactive)"}
{"compound": "NCCN1CCN(c2nccc(-c3ccc4ccccc4c3)n2)CC1", "growth": "60.3% (inactive)"}
{"compound": "Oc1cccc(Nc2nccc(-c3ccc4ccccc4c3)n2)c1", "growth": "68% (inactive)"}
{"compound": "CN1CCN(c2ccc3nc(-c4ccc5nc(-c6ccc(OCCC(C)(C)C)cc6)[nH]c5c4)[nH]c3c2)CC1", "growth": "18.2% (inactive)"}
{"compound": "CCOC(=O)C(CC)n1c(=O)c2cc(OC)c(OC)cc2c2cnc3[nH]ccc3c21", "note": "(stereo not drawn)", "growth": "98.9% (inactive)"}
{"compound": "O=C(Cn1cc(CN2C(=O)c3ccccc3S2(=O)=O)nn1)Nc1ccc([N+](=O)[O-])cc1Cl", "growth": "101% (inactive)"}
{"compound": "COc1ccc2[nH]c(=O)c(/C=C/C(=O)c3ccc(Nc4nccc(-c5ccc6ccccc6c5)n4)cc3)cc2c1", "growth": "101% (inactive)"}
{"compound": "Cn1cc(-c2ccc(-c3cn(C)c4ncccc34)[nH]2)c2cccnc21", "growth": "86.5% (inactive)"}
{"compound": "Nc1ccc(Nc2nccc(-c3ccc4ccccc4c3)n2)cc1", "growth": "59.5% (inactive)"}
{"compound": "CCN1CCN(Cc2ccc(NC(=O)Nc3nc4ccc(Oc5ccnc(C(=O)NC)c5)cc4s3)cc2C(F)(F)F)CC1", "growth": "-68% (active)"}
{"compound": "COCCOc1ccc(-c2nc3ccc(-c4nc5ccc(N6CCN(C)CC6)cc5[nH]4)cc3[nH]2)cc1", "growth": "-38.9% (active)"}
{"compound": "CCOC(=O)C(=Cc1ccccc1F)C(=O)OCC", "growth": "94.2% (inactive)"}
{"compound": "O=C(CO[N+](=O)[O-])Nc1ccc(C(=O)/C=C/c2ccc(Cl)cc2)cc1", "growth": "79.1% (inactive)"}
{"compound": "COc1ccc(-c2cc(-c3cccnc3)nc3sc4c(=O)n(-c5ccc(C)cc5)nnc4c23)cc1OC", "growth": "96% (inactive)"}
{"compound": "CN(C)CC(=O)Nc1ccc(Cn2nnc3c2C(=O)c2nnn(Cc4ccc(NC(=O)CN(C)C)cc4)c2C3=O)cc1", "growth": "-81.2% (active)"}
{"compound": "COc1ccc2nc3cc(Cl)ccc3c(N3CCN(c4ccnc(N5CCOCC5)n4)CC3)c2c1", "growth": "80.3% (inactive)"}
{"compound": "Oc1ccc(Nc2nccc(-c3ccc4ccccc4c3)n2)cc1", "growth": "59.8% (inactive)"}
{"compound": "CC[C@H](Nc1nc(N)nc(C)c1C#N)c1nc2cccc(NCc3ccc(C(=O)NO)cc3)c2c(=O)n1-c1ccccc1", "growth": "21.5% (inactive)"}
{"compound": "CC[C@H](Nc1cc(C)nc(N)n1)c1nc2cccc(NCc3ccc(C(=O)NO)cc3)c2c(=O)n1-c1ccccc1", "growth": "37.6% (inactive)"}
{"compound": "CN(C)CCOc1ccc(-c2nc3ccc(-c4nc5ccc(N6CCN(C)CC6)cc5[nH]4)cc3[nH]2)cc1", "growth": "24.1% (inactive)"}
{"compound": "O=C1C(Cl)=C(Cl)C(=O)c2c1nc1n2CCCC1", "growth": "73.2% (inactive)"}
{"compound": "COc1ccc(-c2cn3c(-c4ccc(OC)cc4)cnc3c(Oc3ccc4c(C)cc(=O)oc4c3)n2)cc1", "growth": "26.7% (inactive)"}
{"compound": "COc1cc2cc(COc3nccc(-c4ccc(Cl)cc4)n3)c(=O)[nH]c2cc1OC", "growth": "45.7% (inactive)"}
{"compound": "CC(C)CC(CC1=CCC2CC1C2(C)C)C1=C(O)C(C)(C)C(=O)C(C)(C)C1=O", "note": "(stereo not drawn)", "growth": "13.9% (inactive)"}
{"compound": "CN(C)C(=O)c1cc2cnc(Nc3ccc(-c4csc5c(=O)cc(N6CCNCC6)oc45)cc3)nc2n1C1CCCC1", "growth": "60.2% (inactive)"}
{"compound": "Nc1nc(-c2ccc(F)cc2)cc(-c2cnn(-c3ccccc3)n2)n1", "growth": "124% (inactive)"}
{"compound": "O=C(CCN1CCOCC1)Nc1ccc(Cn2nnc3c2C(=O)c2nnn(Cc4ccc(NC(=O)CCN5CCOCC5)cc4)c2C3=O)cc1", "growth": "-69.9% (active)"}
{"compound": "CC1(C)CC(=O)C(c2c(-c3ccccc3)[nH]c3[nH]c(=S)[nH]c(=O)c23)=C(O)C1", "growth": "112% (inactive)"}
{"compound": "O=C(CNC1C2CC3CC(C2)CC1C3)Sc1nnc2sc3ccccc3n12", "note": "(stereo not drawn)", "growth": "95.2% (inactive)"}
{"compound": "COc1c2ccccc2c(OC)c2[nH]c(=O)ccc12", "growth": "-63.2% (active)"}
{"compound": "CC(=O)/C(=C/c1cccc(Cl)c1)C(=O)c1ccccc1", "growth": "85.5% (inactive)"}
{"compound": "CN1C2CCC1/C(=C\\c1ccc(Cl)cc1)C1=C2[C@@H](c2ccc(Cl)cc2)C(C#N)=C(N)O1", "note": "(stereo partly drawn)", "growth": "88% (inactive)"}
{"compound": "O=C(/C=C/c1cccc(Br)c1)c1ccccc1", "growth": "99.3% (inactive)"}
{"compound": "CN1CCN(Cc2ccc(NC(=O)c3[nH]ncc3Nc3ncnc4sccc34)cc2)CC1", "growth": "16.7% (inactive)"}
{"compound": "CSc1nc(NCCCNc2ccnc3cc(Cl)ccc23)cc(-c2ccccc2)n1", "growth": "56.9% (inactive)"}
{"compound": "C[C@@H]1CC[C@@H]2[C@@H]1[C@H](OC(=O)/C=C/c1ccccc1)[C@]1(c3ccccc3)C[C@@H](OC(=O)CO)[C@@]2(C)O1", "growth": "108% (inactive)"}
